From PubChem BioAssay (NCI) come the findings set out here.

About 79,000 compounds went through this panel and 15% of them were active in at least one assay; those are over-represented in the sample as a whole. Calls of active or inactive are those of the source. Rule as the data show it: active = growth inhibition above about 70%; inactive = the rest.

This assay can be described thus: NCI Yeast Anticancer Drug Screen. Data for the cln2 rad14 strain (AID 165).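 Also: 0% = growth equal to vehicle treated cultures.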 Conditions: S. cerevisiae cln2 rad14 strain, at 50.0 µM (retest, dose inferred, filed as 5.0), active compounds read high. Summed up:
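Yeast carrying cln2 and rad14 alterations (cell cycle control and DNA damage repair) were exposed to compounds. Growth inhibition was measured against vehicle-treated controls.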
Consider `N#C/C(=C\C(Cl)=C/c1ccccc1)C(N)=S`, for which the growth inhibition was 95% (active).
With `CC[N+](C)(CC)CCC(=O)/C=C/c1ccccc1` the figure was 49% (inactive); with `CC(=O)n1c(=S)n(C(C)=O)c2ccccc21`, 39% (inactive); with `Nc1ccccc1/C=C1/Sc2cc[nH]c2C1=O`, -3% (inactive).
On to `C=C1CC2(CCCC3(CC(=C)C(=O)O3)C2(C)C)OC1=O` (configuration not stated), for which the growth inhibition was 96% (active).
In the case of `O=C1/C(=C\c2ccc(Cl)cc2Cl)Sc2scc(-c3ccc(O)c(O)c3)[n+]21`, the growth inhibition was 71% (active).
Under `COc1cc(OC(C)C)cc2c1C(=O)C(C(O)(O)C(F)(F)F)=CC2=O` stands 85% (active); under `Cc1c(N=Nc2ccc(Br)cc2)c(-c2ccccc2)nn1C(N)=S`, 94% (active); under `COc1ccc2nc3c([N+](=O)[O-])ccc(NCCCN(C)C)c3c(N)c2c1`, 50% (inactive).
As for `CN(C)CCC[Si]1(C)c2ccccc2CCc2ccccc21`, the growth inhibition is -5% (inactive).
As for `CC(=O)N(C)c1cc(NCc2ccccc2)ccc1OCc1ccccc1`, the growth inhibition is 24% (inactive).
Under `ClCCOCCOc1c(Cl)cc(Cl)c(Cl)c1Cl` stands -11% (inactive); under `Nc1ccc2nc(N)sc2c1`, 2% (inactive).
As for `CC(C)(C)c1cc(C2c3cc4c(cc3OC(O)(CO)C2C(=O)O)OCO4)cc(C(C)(C)C)c1O` (configuration not stated) (tested in a mixture with another compound), the growth inhibition was 68% (inactive).
Under `COc1ccc(C2COc3c(ccc(O)c3O)C2)cc1OC` (configuration not stated) stands 41% (inactive).
With `Cc1ccc(OCC2CO2)c(Br)c1` (configuration not stated) the figure was 15% (inactive).
Under `CCN(CC)CCNc1ccc(C)c2sc3c(OC)cccc3c(=O)c12` stands 8% (inactive).
